Rows were chosen to be rich in hits. Some 4.2% of all compounds tested hit in one or more screens of this group.
D1 potentiator – Potentiators of Human D1 Dopamine Receptor: qHTS; D(1A) dopamine receptor (Homo sapiens), P21728; HEK293 TREx D1 cells, calcium flux, dopamine EC20 potentiation; potentiation, % at 10 µM; actives 0.036% (n = 360,000); AID 504651, 2011; in the data active = potentiation above about 30%
D1 agonist – Allosteric Agonists of the Human D1 Dopamine Receptor: qHTS | D(1A) dopamine receptor (Homo sapiens), P21728 | HEK293 T-REx D1 cells, calcium flux, agonist mode | activation, % at 2 µM | actives 1% (n = 360,000) | AID 504660, 2011; in the data active = activation above about 30%
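Inducible HEK293 T-REx D1 cells, force-coupled to calcium signalling, were plated at 4000 cells/well with tetracycline and held overnight at 30 C. After no-wash calcium dye loading, compound-evoked calcium rise over 180 s flagged agonists.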
TRPV1 agonist – HTS Assay for Compounds that Act as Agonists of the Vanilloid Receptor 1 | Transient receptor potential cation channel subfamily V member 1 (Homo sapiens), Q8NER1 | actives 0.19% (n = 320,000) | AID 540275, 2011 | activation, % at 8.33 µM | TRPV1-expressing cells, Fluo-8 calcium influx, agonist mode; in the data active = activation above about 80%; inconclusive = between about 30% and that limit
Target sequence (Q8NER1 whole entry, looked up): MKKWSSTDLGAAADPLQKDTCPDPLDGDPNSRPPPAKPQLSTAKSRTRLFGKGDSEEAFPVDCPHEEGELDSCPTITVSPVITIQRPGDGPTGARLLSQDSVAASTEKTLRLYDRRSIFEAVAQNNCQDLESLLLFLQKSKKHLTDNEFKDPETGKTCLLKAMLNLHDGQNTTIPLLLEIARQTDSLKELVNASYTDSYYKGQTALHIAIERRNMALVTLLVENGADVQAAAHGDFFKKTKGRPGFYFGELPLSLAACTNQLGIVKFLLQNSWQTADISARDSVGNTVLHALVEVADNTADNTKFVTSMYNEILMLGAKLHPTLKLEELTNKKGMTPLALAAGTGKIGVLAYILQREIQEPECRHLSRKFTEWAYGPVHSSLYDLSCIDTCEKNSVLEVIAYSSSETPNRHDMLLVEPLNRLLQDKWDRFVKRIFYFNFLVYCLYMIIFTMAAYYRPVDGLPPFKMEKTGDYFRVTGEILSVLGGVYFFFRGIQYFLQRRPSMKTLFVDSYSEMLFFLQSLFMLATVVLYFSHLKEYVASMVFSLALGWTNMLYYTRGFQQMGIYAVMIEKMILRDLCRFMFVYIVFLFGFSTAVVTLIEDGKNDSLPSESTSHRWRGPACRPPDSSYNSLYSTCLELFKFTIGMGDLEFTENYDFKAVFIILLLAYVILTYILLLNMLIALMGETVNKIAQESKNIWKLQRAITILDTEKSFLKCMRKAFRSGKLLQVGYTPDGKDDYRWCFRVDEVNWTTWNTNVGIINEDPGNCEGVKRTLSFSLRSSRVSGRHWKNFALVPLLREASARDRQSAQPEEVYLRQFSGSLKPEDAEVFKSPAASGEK
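Fluo-8 calcium influx in TRPV1-expressing cells, kinetic read (ex 480/em 520 nm). Compound added and read 3 min for agonist activity, followed by capsaicin at EC20 final and 2 min further read for enhancement.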
D1 antagonist – Antagonist of Human D 1 Dopamine Receptor: qHTS | actives 3.2% (n = 360,000) | activity change, negative = inhibition, % at 10 µM | D(1A) dopamine receptor (Homo sapiens), P21728 | HEK293 TREx D1 cells, calcium flux, dopamine EC80; hits give low values | AID 504652, 2011; in the data active = activity change below about -30%
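Using tetracycline-induced force-coupled D1 Hek293 cells and a calcium dye, signals were followed for 180 s after compound, then for 180 s after EC80 dopamine, to detect inhibitors.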
TRPV1 PAM – HTS Assay for Compounds that Act as Potentiators of the Vanilloid Receptor 1; Transient receptor potential cation channel subfamily V member 1 (Homo sapiens), Q8NER1; TRPV1-expressing cells, Fluo-8 calcium influx, capsaicin EC20 potentiation; potentiation, % at 8.33 µM; actives 0.02% (n = 320,000); in the data active = potentiation above about 80%; inconclusive = between about 30% and that limit
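TRPV1-expressing cells were cultured overnight at 35.5C and loaded with Fluo-8 calcium dye for 40 to 90 min at room temperature. After a 10 s baseline, compound was added and calcium influx was read kinetically for 3 min (ex 480/em 520 nm).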
Large screens that a line does not name were inactive; ! = not active in a repeat.

COc1ccccc1CN1C(=O)C(=O)c2cccc(C)c21	none (no result: TRPV1 agonist, TRPV1 PAM)
COc1ccccc1CNC(=O)C(CC(C)C)NS(=O)(=O)c1ccc2c(c1)oc(=O)n2C (stereo unspecified)	D1 antagonist -32!
Cc1cccc(Nc2cc(C)nc3ccccc23)c1	none
COc1ccccc1C(CCNCc1ccccc1)c1ccc(OC(C)C)cc1 (stereo unspecified)	none
CCCCC(O)C(=O)Nc1cc(C(F)(F)F)ccc1Cl (stereo unspecified)	none (no result: TRPV1 agonist, TRPV1 PAM)
COc1cc2c(cc1OC)C(COc1ccc(C(C)C)cc1)NCC2 (stereo unspecified)	D1 agonist 41
CCCn1nc(C(=O)NCc2ccccn2)c2ccccc2c1=O	D1 antagonist -39
COc1ccc(/C=C\c2onc(C)c2S(=O)(=O)N2CCC(C(=O)Nc3ccccc3OC)CC2)cc1	none (no result: TRPV1 agonist, TRPV1 PAM)
O=c1c2ccccc2nc(/C=C/c2cccc3ccccc23)n1-c1ccc(F)cc1F	none (no result: TRPV1 agonist, TRPV1 PAM)
Cc1cc(C(=O)CSc2nnc(-c3cccs3)o2)c(C)n1-c1ccccc1	D1 antagonist -54.9
Fc1ccc(CSc2ncnc3scc(-c4ccccc4)c23)cc1	D1 agonist 35
Nc1[nH]nc2c1NN(c1ccc(Cl)cc1Cl)N2	D1 antagonist -38
Cc1cc(/C=N/Nc2ccc([N+](=O)[O-])cn2)c(C)n1-c1ccccc1	none (no result: D1 antagonist)
O=C(CN(Cc1ccccc1)C(=O)CCC(=O)Nc1nccs1)NCc1ccc(F)cc1	none
CCOC(=O)N1CCc2c(sc3c2c(=O)n(-c2ccc(Cl)cc2)c(=O)n3CC(C)C)C1	none (no result: TRPV1 agonist, TRPV1 PAM)
Cc1ccc(-n2ncc(C(=O)N3CCN(c4cc(Cl)ccc4C)CC3)c2C2CCN(C(=O)OC(C)(C)C)CC2)cc1	none (no result: TRPV1 agonist, TRPV1 PAM)
C=C(C)c1cccc(C(C)(C)NC(=O)Nc2cccnc2)c1	TRPV1 agonist 97.6, TRPV1 PAM inconclusive
COc1ccc(S(=O)(=O)N2CCCN(CC(=O)Nc3ccc(OC)cc3OC)CC2)cc1	none (no result: TRPV1 agonist, TRPV1 PAM)
CCCOc1ccccc1N/C(=N/c1nc(C)cc(C)n1)NC(=O)Nc1ccc(Cl)cc1	D1 antagonist -50
COc1ccc(-c2nc3sc(CCNC(=O)C(=O)Nc4cccc(NC(C)=O)c4)c(C)n3n2)cc1	none (no result: TRPV1 agonist, D1 antagonist, TRPV1 PAM)
O=C(N/N=C/C=C/c1ccccc1)c1ccccn1	TRPV1 agonist 97
O=C(CCN1C(=O)C2C3C=CC(C4CC34)C2C1=O)Oc1ccc(Br)cc1 (stereo unspecified)	D1 antagonist -62
Cc1cccc(N2C(=O)N3[C@H](c4ccc(Cl)cc4)[C@@H]4C(=O)N(C5CCCCC5)C(=O)[C@@H]4[C@]3(Cc3ccc(Cl)cc3)C2=O)c1	D1 antagonist -40.3
O=C(NCc1ccccn1)c1cc2cc(Br)ccc2oc1=O	D1 antagonist -68.0
COc1cccc(-c2nc(CSCC(=O)NCCc3ccc(Cl)cc3)c(C)o2)c1	D1 agonist 48, D1 antagonist -36 (no result: TRPV1 agonist, TRPV1 PAM)
CCc1ccc(C(=O)c2cn(CC(=O)NC3CCCCC3)c3nc(C)ccc3c2=O)cc1	none (no result: TRPV1 agonist, TRPV1 PAM)
Cc1ccc(NC(=O)C2CCCN(c3nnc(-n4c(C)ccc4C)s3)C2)cc1Cl (stereo unspecified)	none (no result: TRPV1 agonist, TRPV1 PAM)
N#CC(C#N)=C1C=CC=CN1/C(=C\c1ccco1)C(=O)c1ccc(Cl)cc1	TRPV1 agonist inconclusive, D1 antagonist -52
CC(C)(C)NC(=O)CN(C(=O)C1CSC(=O)C1)c1ccc2c(c1)OCCO2 (stereo unspecified)	D1 antagonist -36
Cn1c(O)c(N=NC(=N)N)c2ccccc21	none (no result: TRPV1 agonist, TRPV1 PAM)
Cc1ccc(C(=O)N(C)c2nnc(-c3ccncc3)s2)cc1	D1 antagonist -30
O=c1oc2c(O)cccc2cc1-c1nc2ccccc2[nH]1	D1 agonist 408.4, TRPV1 agonist 85.0
O=C(CCNC(=O)c1ccc(Cl)cc1)Nc1ccc(F)cc1F	D1 antagonist -47
CCCN1CCN(CCNC(=O)Nc2ccc(OC)c(OC)c2)CC1	none (no result: TRPV1 agonist, TRPV1 PAM)
COCCCn1cc(C(=O)c2cc(Br)ccc2O)cc(C#N)c1=O	none
CC(=O)CC1(O)C(=O)N(Cc2ccccc2)c2ccccc21 (stereo unspecified)	D1 antagonist -85
CN(c1ccccc1)S(=O)(=O)c1ccc(C(=O)Nc2nnc(-c3ccco3)o2)cc1	D1 antagonist -32
COc1ccc(C2=Nn3c(nnc3-c3ccccc3OC)SC2)cc1	none (no result: TRPV1 agonist, TRPV1 PAM)
O=C(/C=C/c1ccccc1[N+](=O)[O-])N1CCN(c2ccccc2F)CC1	D1 antagonist -68
Cn1cc(CN(C(=O)Nc2ccc(Cl)c(Cl)c2)C2CCCCC2)c2ccccc21	D1 antagonist -47.2 (no result: TRPV1 agonist, TRPV1 PAM)
COc1ccc(CC(=O)OCC(=O)N2CCN(S(=O)(=O)c3ccc(C)cc3C)CC2)cc1OC	none
O=C1Nc2ccccc2N(O)N1c1ccc(S(=O)(=O)Nc2ccccn2)cc1	D1 antagonist -50
Cc1ccc(-n2c(C)cc(/C=N/Nc3ccc([N+](=O)[O-])cn3)c2C)cc1	D1 antagonist -46
Clc1nssc1=Nc1ccc(Br)cc1	D1 agonist 34
Cc1cc(NC(=O)COn2nnc3ccc(Cl)cc32)no1	none
O=C(CCN1C(=O)S/C(=C\c2ccccc2)C1=O)NCCCn1ccnc1	none
O=C(Cc1cccs1)N1CCN(S(=O)(=O)c2ccccc2)CC1	none
O=C1CCc2cc(OCCCCc3nnnn3C3CCCCC3)ccc2N1	TRPV1 agonist inconclusive, D1 antagonist -42!
O=C(COC(=O)CCc1nc2ccccc2s1)Nc1ccc(S(=O)(=O)N2CCOCC2)cc1	none
O=C(Nc1ccc(OCc2ccccc2)cc1)c1cccnc1	D1 agonist 61
CCn1c(=O)cc(SCC(=O)NCc2cccnc2)c2ccccc21	D1 antagonist -40
O=C1[C@@H]2C(c3ccc(F)cc3)=NO[C@@H]2C(=O)N1Cc1ccccc1	none (no result: TRPV1 agonist, TRPV1 PAM)
O=C(CSc1nnc(-c2ccc(O)cc2)n1Cc1ccco1)c1ccccc1	none
COC(=O)c1ccccc1NC(=O)CCCn1c(=O)c2cccn2c2cccnc21	none (no result: TRPV1 agonist, TRPV1 PAM)
CCN(c1ccc(C)cc1)S(=O)(=O)c1nnc(NC(=O)C2CCCCC2)s1	none (no result: TRPV1 agonist, TRPV1 PAM)
CCOC(=O)Cc1csc(NC(=O)Cc2ccc(Br)cc2)n1	D1 antagonist -36.8
Cc1ccc(N(C)C(=O)c2cc(S(=O)(=O)N3CCOCC3)cn2C)cc1	none (no result: TRPV1 agonist, TRPV1 PAM)
Cc1ccc2cc(C#N)c(N3CCCN(C(=O)c4cnccn4)CC3)nc2c1	none
CCOc1ccc(NC(=O)N(Cc2c[nH]c3ccccc23)C2CCCCCC2)cc1	none (no result: TRPV1 agonist, TRPV1 PAM)
O=C(NCCN1CCOCC1)c1ccc(-c2ccccc2)cc1	D1 antagonist -36
CC(=O)N1N=C(c2ccc(C)cc2)OC1c1ccc(Br)cc1 (stereo unspecified)	D1 antagonist -30
COc1ccc(CCNC(=O)c2ccc3c(c2)c(C)c(C)n3Cc2ccc(F)cc2)c(OC)c1OC	D1 antagonist -55 (no result: TRPV1 agonist, TRPV1 PAM)
COc1ccc(OC)c(CNC(=O)C2CCCCN2S(=O)(=O)c2ccc(F)cc2)c1 (stereo unspecified)	none (no result: TRPV1 agonist, TRPV1 PAM)
Cc1ccc(C)c(N2CCN(C(=O)CN3C(=O)CSc4c3c(C)nn4-c3ccccc3)CC2)c1	none (no result: TRPV1 agonist, TRPV1 PAM)
